# Screening data: PubChem, several laboratories
# An excerpt weighted towards active compounds, which were near 3.6% of everything screened.
# CRFBP-R2 block: blocks CRF-induced signaling of the CRF-BP/CRF-R2 complex; hit rate 0.59% among 350,000; HEK293 CRF-R2/CRF-BP, CRF-induced calcium fluorescence; inhibition, % at 11.8 µM;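 active = inhibition of the ligand-induced calcium signal above about 50% at the single tested concentration, limit read from the data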
# Myeloid diff MLP: promotes myeloid progenitor differentiation; ER-HoxA9 myeloid progenitors, lysozyme-GFP differentiation, flow cytometry; calls only at 10 µM; hit rate 1% among 360,000;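 active = normalized GFP-positive differentiation at or above the plate's own cutoff, the solvent-only control mean plus 3 SD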;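 note: cells exposed to compound for four days before flow analysis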
# FAS TE block: inhibitors of human fatty acid synthase thioesterase domain; P49327; recombinant FAS-TE, OMFH fluorogenic substrate, fluorescence endpoint; inhibition, % at 15 µM; hit rate 0.67% among 360,000;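 active = compounds whose normalised, plate-corrected inhibition of enzyme fluorescence in the single-dose primary screen is 50% or more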;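 note: 0% = DMSO with enzyme and 100% = substrate without enzyme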
# NRP1-CendR mod: alters CendR peptide binding to human NRP-1 | inhibition, % at 25 µM | hit rate 0.85% among 360,000 | AID 602438 | FAM-RPARPAR peptide binding to NRP-1, fluorescence polarization;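 active = inhibition or corrected inhibition above about 18%, plus a signal ratio from 0.5 to 1.5, limit read from the data, passing the limit was not always enough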
# Target sequence (O14786 whole entry, looked up): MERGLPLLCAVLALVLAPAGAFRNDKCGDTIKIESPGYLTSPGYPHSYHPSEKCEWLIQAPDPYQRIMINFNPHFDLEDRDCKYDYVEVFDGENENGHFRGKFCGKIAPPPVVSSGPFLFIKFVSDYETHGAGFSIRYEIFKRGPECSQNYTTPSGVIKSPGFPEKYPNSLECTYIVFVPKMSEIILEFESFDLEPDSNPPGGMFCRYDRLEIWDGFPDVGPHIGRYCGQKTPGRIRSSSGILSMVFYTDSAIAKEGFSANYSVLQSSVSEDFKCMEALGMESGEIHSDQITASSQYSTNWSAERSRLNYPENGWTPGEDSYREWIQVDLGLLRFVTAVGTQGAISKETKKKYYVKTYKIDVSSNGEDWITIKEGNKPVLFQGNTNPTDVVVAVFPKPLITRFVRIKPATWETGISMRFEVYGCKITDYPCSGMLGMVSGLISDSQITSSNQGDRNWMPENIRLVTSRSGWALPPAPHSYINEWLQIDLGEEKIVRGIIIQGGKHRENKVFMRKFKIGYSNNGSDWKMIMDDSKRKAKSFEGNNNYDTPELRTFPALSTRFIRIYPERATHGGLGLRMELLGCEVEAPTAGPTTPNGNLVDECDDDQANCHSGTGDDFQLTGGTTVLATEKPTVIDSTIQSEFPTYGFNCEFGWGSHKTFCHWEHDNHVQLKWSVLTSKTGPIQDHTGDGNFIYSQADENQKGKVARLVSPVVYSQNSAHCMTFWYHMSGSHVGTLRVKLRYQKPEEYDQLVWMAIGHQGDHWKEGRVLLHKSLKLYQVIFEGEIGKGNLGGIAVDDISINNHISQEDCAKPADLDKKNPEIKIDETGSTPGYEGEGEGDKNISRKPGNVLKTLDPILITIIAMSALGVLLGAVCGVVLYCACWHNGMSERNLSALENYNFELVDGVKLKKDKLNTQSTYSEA
# NadD block: blocks S. aureus nicotinate mononucleotide adenylyltransferase; purified NadD enzyme, colorimetric absorbance read-out; inhibition, % at 20 µM; hit rate 0.78% among 360,000; AID 602399; in the data active = inhibition above about 26%
# Myeloid diff CP1: compounds promoting myeloid differentiation | shares compounds with Myeloid diff MLP | AID 651706 | ER-HoxA9 myeloid progenitors, GFP/Mac1 double-positive flow | hit rate 2% among 2,300 | calls only;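 active = share of green or green-and-red cells above 9 and 9% in run 1 or 4 and 3% in run 2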
# GFP autofluor: counter-screen for myeloid differentiation promoters: compound fluorescence. shares compounds with Myeloid diff MLP. ER-HoxA9 myeloid progenitors, no estrogen, GFP autofluorescence flow cytometry; vehicle wells 0%, positive control 100%. fluorescence response, % (concentration not given with the values). hit rate 7.4% among 2,300. AID 651707;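 active = over 5% cells positive for green fluorescent reporter, or over 2% positive for both it and APC stain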;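 note: range taken on the double positive population between DMSO and positive control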
# Numbers without * were called inactive; i = inactive; nt = no result given; + = active, no number.
SMILES,CRFBP-R2 block,Myeloid diff MLP,FAS TE block,NRP1-CendR mod,NadD block,Myeloid diff CP1,GFP autofluor
Cc1ccc(-c2ccc(C(=O)NCc3ccccc3)o2)c2ccccc12,-4,i,24,-2,0,nt,nt
N#CC(C#N)=c1ccc2c(c1)N1C(c3ccccc3)=CC(c3ccccc3)C3CCCCC31N=2 (stereo not given),6,+,-1,1,6,i,0
C#CCNC(=O)C1=C[C@H](C2CCCCC2)C[C@H](OCc2ccc(CO)cc2)O1,5,i,7,-9,-2,nt,nt
CC(=O)Nc1ccc(CNc2nc(NCC3CC3)nc3ccsc23)cc1,nt,i,-2,-6,-10,nt,nt
Cc1ccc(NC(=O)C(c2ccccc2)N2CCN(CC(=O)N3CCOCC3)CC2)cc1Cl (stereo not given),0,i,2,7,-1,nt,nt
Cc1cc(C)c2cc3c(N)c(C(=O)Nc4c(C)[nH]c(=O)[nH]c4=O)sc3nc2c1,2,+,-9,-48,23,i,4
CCOc1ccc(NC(=O)Cn2c(=O)n(CCCC(=O)NC3CCN(Cc4ccccc4)CC3)c(=O)c3ccccc32)cc1,0,i,-2,-7,-4,nt,nt
Cc1ccccc1N1C(=O)c2cc(S(N)(=O)=O)c(Cl)cc2NC1C (stereo not given),-17,i,-2,5,-1,nt,nt
COC(=O)NNC(=O)COc1ccc2ccccc2c1Br,-30,i,-9,-3,-3,i,1
OCCCNc1cc(-c2ccnc(Nc3cccc(Cl)c3)n2)ccn1,-16,i,11,-12,-5,i,0
Cc1c(N=C2NN=C(c3c[nH]c4ccccc34)CS2)c(=O)n(-c2ccccc2)n1C,-1,+,-17,-17,12,i,5
CC(C)NC(=O)c1c(CSc2ccc(Cl)cc2)noc1C(=O)NCc1ccccc1,1,i,16,13,-11,nt,nt
CCn1cc(C(=O)NCCCOC)c(=O)c2cc(S(=O)(=O)N3CCCC3)ccc21,-11,i,-5,6,4,nt,nt
O=C(Nc1ccc2c(c1)OCO2)c1ccc(Br)c(S(=O)(=O)N2CCCC2)c1,-20,+,12,8,-6,i,0
CC1(C)NC(=O)N(CCCCOc2ccc(Cl)cc2)C1=O,-22,i,1,7,2,i,0
COc1ccc(C(=O)N2CCc3cc(OC)c(OC)cc3C2c2ccc(OC)c(OC)c2)cc1 (stereo not given),29,i,-7,10,-2,i,0
O=C(NCCN1CCOCC1)C(=O)NCC1OCCN1S(=O)(=O)c1ccc(Cl)cc1 (stereo not given),-14,i,-8,2,1,nt,nt
CC1(C(=O)NS(=O)(=O)c2ccc(F)cc2F)CCN1C(=O)c1ccc(C2CCCCC2)cc1 (stereo not given),nt,i,-3,7,0,nt,nt
CC(C)(C)S(=O)N1Cc2cc(C(=O)NCCCN3CCOCC3)nc(-c3cccc(-c4cc5ccccc5o4)c3)c2[C@@H]1CCO (stereo not given in full),nt,i,1,1,-6,nt,nt
C/C(=N/NC(=O)CN(c1ccccc1)S(=O)(=O)c1ccccc1)c1ccccc1O,8,i,24,12,2,i,0
CC(C)(C)c1ccc(C(=O)NC(Cc2ccccc2)C(=O)O)cc1 (stereo not given),nt,i,-1,10,5,i,0
Cc1nnc(SCCn2c(N(C)Cc3ccccc3)nc3c2c(=O)[nH]c(=O)n3C)s1,-20,+,-5,-12,-3,i,0
CN(c1ccc(C(=O)N2CCN(Cc3ccccc3)CC2)cc1)S(=O)(=O)c1ccc(Cl)cc1,20,i,27,12,-6,nt,nt
CCCc1ccc(OCc2ccc(C(=O)NN)o2)c(OC)c1,3,+,-6,-1,-3,i,0
COc1ccc(Oc2cc(F)nc(N)n2)cc1,5,i,-7,-4,-2,nt,nt
SMILES,CRFBP-R2 block,Myeloid diff MLP,FAS TE block,NRP1-CendR mod,NadD block,Myeloid diff CP1,GFP autofluor
O=C1c2cc(Cl)ccc2OC2(CCNCC2)C12CC(c1ccccc1)=NO2 (stereo not given),-9,i,-9,-2,-1,nt,nt
N#Cc1c(N)nc(SC2CCCCC2=O)c(C#N)c1-c1ccco1 (stereo not given),106*,i,14,-77,16,i,1
O=C(Cc1c2ccccc2nc2ccccc12)c1ccccc1,18,i,-5,4,1,nt,nt
CN1CCN(c2ccc(C(F)(F)F)cc2NC(=O)c2ccco2)CC1,-7,i,0,13,0,nt,nt
CCc1nc2c(OCC(=O)c3ccc(Cl)cc3Cl)cccn2c1N(C=O)Cc1ccc(OC)cc1,nt,i,18,-22,25,nt,nt
Nc1cccn2c(-c3ccc(Cl)cc3)cnc12,4,+,-1,-31,9,i,0
COc1ccc(-c2oc(=O)c3cc(OC)c(OC)cc3c2-c2ccc3c(c2)OCO3)cc1,16,i,29,7,0,nt,nt
CC(C)C[C@H]1COc2cc(N(C)CCO)ccc2S(=O)(=O)N1,nt,i,-8,13,-4,nt,nt
CN(c1ccc(C(=O)N/N=C/c2cccc([N+](=O)[O-])c2)cc1)S(=O)(=O)c1ccccc1,15,i,14,-12,21,i,0
CCCc1[nH]n(-c2ccc(F)cc2)c(=O)c1C=Nc1cccc(F)c1,-4,i,1,4,4,i,2
COc1ccc(-c2nnc(NC(=O)c3ccc(S(=O)(=O)N4COCC4(C)C)cc3)o2)cc1,-10,i,8,-2,21,i,5.3*
COc1ccc2[nH]c(=O)c(CN(Cc3ccco3)Cc3nnnn3Cc3ccccc3)cc2c1,17,i,0,-19,6,i,0
Cc1ccc(-c2cc(C(=O)NN=C3CCCC3)c3ccccc3n2)cc1,-2,i,6,6,1,i,0
COC(=O)c1cc(S(=O)(=O)N2CCOCC2)ccc1Sc1ccccc1N,-34,i,8,-1,2,i,0
COC(=O)C[C@@H]1C=C[C@@H](NC(=O)c2ccccc2F)[C@@H](CO)O1,nt,i,nt,1,nt,i,0
Cc1cccc(C)c1-n1c(C)nn(-c2ncc(C(F)(F)F)cc2Cl)c1=O,4,i,-4,8,3,i,0
Cc1cccc(NC(=O)CC2CCC2)c1,-2,i,-7,3,-6,i,0
COc1ccc(F)cc1-c1cc(C(=O)N2CCc3ccccc3C2)[nH]n1,nt,i,16,9,0,nt,nt
CC(=O)N1CCc2c(sc(NC(=O)c3ccc([N+](=O)[O-])o3)c2C#N)C1,11,+,9,4,5,i,0
CCOC(=O)N1CCC(N2C(=O)c3ccccc3C2Nc2cc(OC)c(OC)c(OC)c2)CC1 (stereo not given),24,i,-3,7,-1,nt,nt
COc1ccccc1NC(=O)c1c(NC(=O)c2ccco2)sc2c1CCC2,-20,+,20,-19,15,i,1
